# Laboratory results as given in article PMC11062922 (Nature Chemical Biology, 2023).
# Like-named read-outs stand apart in the source and are kept apart here.
# How the values were obtained:
# IKBKE = details: read-out: apparent Kd, n = 1
# NUAK1 = details: read-out: apparent Kd, n = 1
# [1] = compound concentrations:100 nM and 1000 nM (sheet 'Lestaurtinib' of Supplementary Table 1),run:Lestaurtinib_02364_R2,Plate:MR002
# [2] = compound concentrations:100 nM and 1000 nM (sheet 'Lestaurtinib' of Supplementary Table 1),run:Lestaurtinib_02364_R3,Plate:MR002
# [3] = compound concentrations:100 nM and 1000 nM (sheet 'Lestaurtinib' of Supplementary Table 1),run:Lestaurtinib_02367_R1,Plate:MR003
# [4] = compound concentrations:100 nM and 1000 nM (sheet 'Lestaurtinib' of Supplementary Table 1),run:Lestaurtinib_02381_R1,Plate:MR004
# [5] = compound concentrations:100 nM and 1000 nM (sheet 'Lestaurtinib' of Supplementary Table 1),run:Lestaurtinib_02437_R1,Plate:MR007
# [6] = compound concentrations:100 nM and 1000 nM (sheet 'Lestaurtinib' of Supplementary Table 1),run:Lestaurtinib_02437_R2,Plate:MR007
# [7] = compound concentrations:100 nM and 1000 nM (sheet 'Lestaurtinib' of Supplementary Table 1),run:Lestaurtinib_02438_R1,Plate:MR008
# [8] = compound concentrations:100 nM and 1000 nM (sheet 'Lestaurtinib' of Supplementary Table 1),run:Lestaurtinib_02438_R2,Plate:MR008
# [9] = compound concentrations:100 nM and 1000 nM (sheet 'Lestaurtinib' of Supplementary Table 1),run:Lestaurtinib_02443_R2,Plate:MR009
# [10] = compound concentrations:100 nM and 1000 nM (sheet 'Lestaurtinib' of Supplementary Table 1),run:Lestaurtinib_02482_R1,Plate:MR011
# [11] = compound concentrations:100 nM and 1000 nM (sheet 'Lestaurtinib' of Supplementary Table 1),run:Lestaurtinib_02482_R3,Plate:MR011
# [12] = compound concentrations:100 nM and 1000 nM (sheet 'Lestaurtinib' of Supplementary Table 1),run:Lestaurtinib_02487_R2,Plate:MR012
substance,measurement,setting,value
Lestaurtinib,potency estimated from few doses,"IKBKE; compound concentrations:100 nM and 1000 nM (sheet 'Lestaurtinib' of Supplementary Table 1),run:Lestaurtinib_02364_R1,Plate:MR002",769 nM
same,potency estimated from few doses,IKBKE; [1],896 nM
same,potency estimated from few doses,IKBKE; [2],647 nM
same,potency estimated from few doses,IKBKE; [3],711 nM
same,potency estimated from few doses,"IKBKE; compound concentrations:100 nM and 1000 nM (sheet 'Lestaurtinib' of Supplementary Table 1),run:Lestaurtinib_02367_R2,Plate:MR003",972 nM
same,potency estimated from few doses,IKBKE; [4],695 nM
same,potency estimated from few doses,"IKBKE; compound concentrations:100 nM and 1000 nM (sheet 'Lestaurtinib' of Supplementary Table 1),run:Lestaurtinib_02381_R2,Plate:MR004",551 nM
same,potency estimated from few doses,"IKBKE; compound concentrations:100 nM and 1000 nM (sheet 'Lestaurtinib' of Supplementary Table 1),run:Lestaurtinib_02381_R3,Plate:MR004",713 nM
same,potency estimated from few doses,"IKBKE; compound concentrations:100 nM and 1000 nM (sheet 'Lestaurtinib' of Supplementary Table 1),run:Lestaurtinib_02407_R3,Plate:MR005",883 nM
same,potency estimated from few doses,"IKBKE; compound concentrations:100 nM and 1000 nM (sheet 'Lestaurtinib' of Supplementary Table 1),run:Lestaurtinib_02422_R3,Plate:MR006",976 nM
same,potency estimated from few doses,IKBKE; [5],554 nM
same,potency estimated from few doses,IKBKE; [6],807 nM
same,potency estimated from few doses,"IKBKE; compound concentrations:100 nM and 1000 nM (sheet 'Lestaurtinib' of Supplementary Table 1),run:Lestaurtinib_02437_R3,Plate:MR007",71.2 nM
same,potency estimated from few doses,IKBKE; [7],861 nM
same,potency estimated from few doses,IKBKE; [8],834 nM
same,potency estimated from few doses,"IKBKE; compound concentrations:100 nM and 1000 nM (sheet 'Lestaurtinib' of Supplementary Table 1),run:Lestaurtinib_02443_R1,Plate:MR009",745 nM
same,potency estimated from few doses,IKBKE; [9],713 nM
same,potency estimated from few doses,IKBKE; [10],1130 nM
same,potency estimated from few doses,IKBKE; [11],627 nM
same,potency estimated from few doses,IKBKE; [12],1150 nM
same,potency estimated from few doses,"IKBKE; compound concentrations:100 nM and 1000 nM (sheet 'Lestaurtinib' of Supplementary Table 1),run:Lestaurtinib_02487_R3,Plate:MR012",756 nM
same,potency estimated from few doses,"IKBKE; compound concentrations:100 nM and 1000 nM (sheet 'Lestaurtinib' of Supplementary Table 1),run:Lestaurtinib_02496_R1,Plate:MR013",710 nM
same,potency estimated from few doses,"IKBKE; compound concentrations:100 nM and 1000 nM (sheet 'Lestaurtinib' of Supplementary Table 1),run:Lestaurtinib_02496_R2,Plate:MR013",695 nM
same,potency estimated from few doses,"IKBKE; compound concentrations:100 nM and 1000 nM (sheet 'Lestaurtinib' of Supplementary Table 1),run:Lestaurtinib_02566_R1,Plate:MR014",877 nM
same,potency estimated from few doses,"IKBKE; compound concentrations:100 nM and 1000 nM (sheet 'Lestaurtinib' of Supplementary Table 1),run:Lestaurtinib_02572_R1,Plate:MR015",756 nM
same,potency estimated from few doses,"IKBKE; compound concentrations:100 nM and 1000 nM (sheet 'Lestaurtinib' of Supplementary Table 1),run:Lestaurtinib_02572_R2,Plate:MR015",857 nM
same,potency estimated from few doses,"IKBKE; compound concentrations:100 nM and 1000 nM (sheet 'Lestaurtinib' of Supplementary Table 1),run:Lestaurtinib_02572_R3,Plate:MR015",855 nM
same,potency estimated from few doses,"IKBKE; compound concentrations:100 nM and 1000 nM (sheet 'Lestaurtinib' of Supplementary Table 1),run:Lestaurtinib_02577_R1,Plate:MR016",799 nM
same,potency estimated from few doses,"IKBKE; compound concentrations:100 nM and 1000 nM (sheet 'Lestaurtinib' of Supplementary Table 1),run:Lestaurtinib_02577_R2,Plate:MR016",785 nM
same,potency estimated from few doses,"IKBKE; compound concentrations:100 nM and 1000 nM (sheet 'Lestaurtinib' of Supplementary Table 1),run:Lestaurtinib_02577_R3,Plate:MR016",713 nM
same,potency estimated from few doses,"IKBKE; compound concentrations:100 nM and 1000 nM (sheet 'Lestaurtinib' of Supplementary Table 1),run:Lestaurtinib_02584_R2,Plate:MR017",744 nM
same,potency estimated from few doses,"IKBKE; compound concentrations:100 nM and 1000 nM (sheet 'Lestaurtinib' of Supplementary Table 1),run:Lestaurtinib_02584_R3,Plate:MR017",935 nM
same,potency estimated from few doses,"IKBKE; compound concentrations:100 nM and 1000 nM (sheet 'Lestaurtinib' of Supplementary Table 1),run:Lestaurtinib_02601_R3,Plate:MR018",796 nM
same,potency estimated from few doses,"IKBKE; compound concentrations:100 nM and 1000 nM (sheet 'Lestaurtinib' of Supplementary Table 1),run:Lestaurtinib_02606_R1,Plate:MR019",995 nM
same,potency estimated from few doses,"IKBKE; compound concentrations:100 nM and 1000 nM (sheet 'Lestaurtinib' of Supplementary Table 1),run:Lestaurtinib_02624_R2,Plate:MR020",729 nM
same,potency estimated from few doses,"IKBKE; compound concentrations:100 nM and 1000 nM (sheet 'Lestaurtinib' of Supplementary Table 1),run:Lestaurtinib_02624_R3,Plate:MR020",787 nM
same,potency estimated from few doses,"IKBKE; compound concentrations:100 nM and 1000 nM (sheet 'Lestaurtinib' of Supplementary Table 1),run:Lestaurtinib_02724_R1,Plate:MR021",731 nM
same,potency estimated from few doses,"IKBKE; compound concentrations:100 nM and 1000 nM (sheet 'Lestaurtinib' of Supplementary Table 1),run:Lestaurtinib_02724_R2,Plate:MR021",809 nM
same,potency estimated from few doses,"IKBKE; compound concentrations:100 nM and 1000 nM (sheet 'Lestaurtinib' of Supplementary Table 1),run:Lestaurtinib_02724_R3,Plate:MR021",582 nM
same,potency estimated from few doses,"IKBKE; compound concentrations:100 nM and 1000 nM (sheet 'Lestaurtinib' of Supplementary Table 1),run:Lestaurtinib_02741_R1,Plate:MR023",782 nM
same,potency estimated from few doses,"IKBKE; compound concentrations:100 nM and 1000 nM (sheet 'Lestaurtinib' of Supplementary Table 1),run:Lestaurtinib_02741_R2,Plate:MR023",810 nM
same,potency estimated from few doses,"IKBKE; compound concentrations:100 nM and 1000 nM (sheet 'Lestaurtinib' of Supplementary Table 1),run:Lestaurtinib_02741_R3,Plate:MR023",965 nM
same,potency estimated from few doses,"IKBKE; compound concentrations:100 nM and 1000 nM (sheet 'Lestaurtinib' of Supplementary Table 1),run:Lestaurtinib_02748_R1,Plate:MR024",505 nM
same,potency estimated from few doses,"IKBKE; compound concentrations:100 nM and 1000 nM (sheet 'Lestaurtinib' of Supplementary Table 1),run:Lestaurtinib_02748_R3,Plate:MR024",810 nM
same,potency estimated from few doses,"IKBKE; compound concentrations:100 nM and 1000 nM (sheet 'Lestaurtinib' of Supplementary Table 1),run:Lestaurtinib_02752_R1,Plate:MR025",783 nM
same,potency estimated from few doses,"IKBKE; compound concentrations:100 nM and 1000 nM (sheet 'Lestaurtinib' of Supplementary Table 1),run:Lestaurtinib_02752_R2,Plate:MR025",786 nM
same,potency estimated from few doses,"IKBKE; compound concentrations:100 nM and 1000 nM (sheet 'Lestaurtinib' of Supplementary Table 1),run:Lestaurtinib_02752_R3,Plate:MR025",596 nM
same,potency estimated from few doses,"IKBKE; compound concentrations:100 nM and 1000 nM (sheet 'Lestaurtinib' of Supplementary Table 1),run:Lestaurtinib_02765_R1,Plate:MR026",860 nM
same,potency estimated from few doses,"IKBKE; compound concentrations:100 nM and 1000 nM (sheet 'Lestaurtinib' of Supplementary Table 1),run:Lestaurtinib_02765_R3,Plate:MR026",731 nM
same,potency estimated from few doses,"IKBKE; compound concentrations:100 nM and 1000 nM (sheet 'Lestaurtinib' of Supplementary Table 1),run:Lestaurtinib_02768_R1,Plate:MR028",686 nM
same,potency estimated from few doses,"IKBKE; compound concentrations:100 nM and 1000 nM (sheet 'Lestaurtinib' of Supplementary Table 1),run:Lestaurtinib_02768_R2,Plate:MR028",820 nM
same,potency estimated from few doses,"IKBKE; compound concentrations:100 nM and 1000 nM (sheet 'Lestaurtinib' of Supplementary Table 1),run:Lestaurtinib_02768_R3,Plate:MR028",628 nM
same,potency estimated from few doses,"IKBKE; compound concentrations:100 nM and 1000 nM (sheet 'Lestaurtinib' of Supplementary Table 1),run:Lestaurtinib_02795_R1,Plate:MR022",874 nM
same,potency estimated from few doses,"IKBKE; compound concentrations:100 nM and 1000 nM (sheet 'Lestaurtinib' of Supplementary Table 1),run:Lestaurtinib_02795_R3,Plate:MR022",1210 nM
same,potency estimated from few doses,"IKBKE; compound concentrations:100 nM and 1000 nM (sheet 'Lestaurtinib' of Supplementary Table 1),run:Lestaurtinib_02802_R3,Plate:MR029",831 nM
same,potency estimated from few doses,"IKBKE; compound concentrations:100 nM and 1000 nM (sheet 'Lestaurtinib' of Supplementary Table 1),run:Lestaurtinib_02896_R1,Plate:MR030",749 nM
same,potency estimated from few doses,"IKBKE; compound concentrations:100 nM and 1000 nM (sheet 'Lestaurtinib' of Supplementary Table 1),run:Lestaurtinib_02896_R3,Plate:MR030",608 nM
same,potency estimated from few doses,"IKBKE; compound concentrations:100 nM and 1000 nM (sheet 'Lestaurtinib' of Supplementary Table 1),run:Lestaurtinib_03172_R2,Plate:MR031",814 nM
same,potency estimated from few doses,"IKBKE; compound concentrations:100 nM and 1000 nM (sheet 'Lestaurtinib' of Supplementary Table 1),run:Lestaurtinib_03172_R3,Plate:MR031",662 nM
same,potency estimated from few doses,"IKBKE; compound concentrations:100 nM and 1000 nM (sheet 'Lestaurtinib' of Supplementary Table 1),run:Lestaurtinib_03252_R1,Plate:MR032",804 nM
same,potency estimated from few doses,"IKBKE; compound concentrations:100 nM and 1000 nM (sheet 'Lestaurtinib' of Supplementary Table 1),run:Lestaurtinib_03260_R1,Plate:MR033",1210 nM
same,potency estimated from few doses,"IKBKE; compound concentrations:100 nM and 1000 nM (sheet 'Lestaurtinib' of Supplementary Table 1),run:Lestaurtinib_03260_R3,Plate:MR033",943 nM
same,potency estimated from few doses,"NUAK1; compound concentrations:100 nM and 1000 nM (sheet 'Lestaurtinib' of Supplementary Table 1),run:Lestaurtinib_02339_R1,Plate:MR001",94.5 nM
same,potency estimated from few doses,"NUAK1; compound concentrations:100 nM and 1000 nM (sheet 'Lestaurtinib' of Supplementary Table 1),run:Lestaurtinib_02339_R2,Plate:MR001",55.6 nM
same,potency estimated from few doses,NUAK1; [1],62.3 nM
same,potency estimated from few doses,NUAK1; [2],66.1 nM
same,potency estimated from few doses,NUAK1; [3],51.3 nM
same,potency estimated from few doses,"NUAK1; compound concentrations:100 nM and 1000 nM (sheet 'Lestaurtinib' of Supplementary Table 1),run:Lestaurtinib_02367_R3,Plate:MR003",78 nM
same,potency estimated from few doses,NUAK1; [4],85.9 nM
same,potency estimated from few doses,"NUAK1; compound concentrations:100 nM and 1000 nM (sheet 'Lestaurtinib' of Supplementary Table 1),run:Lestaurtinib_02407_R1,Plate:MR005",124 nM
same,potency estimated from few doses,"NUAK1; compound concentrations:100 nM and 1000 nM (sheet 'Lestaurtinib' of Supplementary Table 1),run:Lestaurtinib_02407_R2,Plate:MR005",200 nM
same,potency estimated from few doses,"NUAK1; compound concentrations:100 nM and 1000 nM (sheet 'Lestaurtinib' of Supplementary Table 1),run:Lestaurtinib_02422_R1,Plate:MR006",69.5 nM
same,potency estimated from few doses,NUAK1; [5],89.8 nM
same,potency estimated from few doses,NUAK1; [6],113 nM
same,potency estimated from few doses,NUAK1; [7],94.3 nM
same,potency estimated from few doses,NUAK1; [8],82.5 nM
same,potency estimated from few doses,NUAK1; [9],163 nM
same,potency estimated from few doses,"NUAK1; compound concentrations:100 nM and 1000 nM (sheet 'Lestaurtinib' of Supplementary Table 1),run:Lestaurtinib_02473_R1,Plate:MR010",93 nM
same,potency estimated from few doses,"NUAK1; compound concentrations:100 nM and 1000 nM (sheet 'Lestaurtinib' of Supplementary Table 1),run:Lestaurtinib_02473_R2,Plate:MR010",56.8 nM
same,potency estimated from few doses,NUAK1; [10],115 nM
same,potency estimated from few doses,"NUAK1; compound concentrations:100 nM and 1000 nM (sheet 'Lestaurtinib' of Supplementary Table 1),run:Lestaurtinib_02482_R2,Plate:MR011",74.4 nM
same,potency estimated from few doses,NUAK1; [11],87.3 nM
same,potency estimated from few doses,"NUAK1; compound concentrations:100 nM and 1000 nM (sheet 'Lestaurtinib' of Supplementary Table 1),run:Lestaurtinib_02487_R1,Plate:MR012",60.4 nM
same,potency estimated from few doses,NUAK1; [12],99.7 nM
